Bioassay records (PubChem)
Tgondii IFNg = T. gondii growth inhibition with IFN-gamma, primary screen, cell-based. 69,000 tested, 3.8% active. Toxoplasma gondii growth in IFN-gamma-treated host cells; active compounds read low. activity change, negative = inhibition, % (test concentration not listed); in the data active = activity change below about -70%, passing the limit was not always enough;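 note: host cells are HeLa cells infected with Toxoplasma gondii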
A number is an active result; 0 = inactive; ! = not active in a repeat. Many of the other results were omitted from the sample, so hits are more common in it than they were.

SMILES	Tgondii IFNg
COC(=O)C1=C(C)NC(C)=C(C(=O)OCC(C)C)C1c1ccccc1[N+](=O)[O-] (configuration not stated)	0
CC(=O)c1ccccc1-c1cnc(-n2cnnc2)cc1C	0
N#Cc1c(=N)nc2oc3ccc(Cl)cc3c3c(C#N)c(N)[nH]c1c23	-75.1
Cc1cccc(Nc2nc(C(=O)NC3CCCCCCC3)nc3ccccc23)c1	-83
CCCCCCCC(=O)Nc1nnc(Sc2ccnc3cc(Cl)ccc23)s1	-94.4
COc1ccc(-n2c(=O)c(C(=O)Nc3ccc(C)cc3F)c(O)c3cccnc32)cc1	0
CCN(Cc1cccnc1)C(=O)CC1C(=O)NCCN1Cc1ccc(C)o1 (configuration not stated)	0
COc1ccccc1OCC(=O)NCCc1sc(-c2ccc(F)cc2)nc1C	0
Cc1ccc(CN2CC(C(=O)N3CCCC3)C3(CCOCC3)C2)s1 (configuration not stated)	0
COc1ccc(S(=O)(=O)N(C)C[C@@H]2Oc3ccc(NC(=O)Nc4ccc(C(F)(F)F)cc4)cc3C(=O)N([C@H](C)CO)C[C@H]2C)cc1	-75
COc1ccc(-n2cccn2)c(CN2CCCCC2c2ccccn2)c1 (configuration not stated)	-85
C[C@@H]1CCCCO[C@@H](CN(C)S(=O)(=O)c2ccc(Cl)cc2)[C@H](C)CN([C@@H](C)CO)C(=O)c2cc(NC(=O)Nc3ccc(C(F)(F)F)cc3)ccc2O1	0
COc1ccc(C2CN=NC23CSc2ccccc2C3=O)cc1 (configuration not stated)	-82
CC(c1cccc(-c2ccc3[nH]c(=O)[nH]c(=O)c3c2)c1)N1CCCC1 (configuration not stated)	-71
COc1ccc(-c2nc3c(s2)CN(C(=O)Nc2ccccc2OC)CC3)cc1	0
C/C=C/C(=O)Nc1ccccc1-c1ccc(-c2ccn[nH]2)cc1	-93
Cc1ccc(C(=O)c2cc(O)c(O)c([N+](=O)[O-])c2)cc1	-80.2!
COC(=O)[C@@H]1C[C@@H](NC(=O)c2cccc(-c3noc(C)n3)c2)CN1C	0
Cc1nc2c(c(=O)[nH]1)CCN(Cc1cccn1Cc1ccccc1F)C2	0
CCCN1C(=O)CCc2cc(NC(=O)c3ccc(C(C)C)cc3)ccc21	-106
COC(=O)c1[nH]ncc1CN1CCOc2c(cc(-c3cccs3)cc2OC)C1	0
c1csc(C2Nc3ccccc3N2)c1	0
COc1cccc2c1OCCCN(C(=O)c1cn[nH]n1)C2	0
CC1c2ncc(COCC3CC3)n2CCN1S(C)(=O)=O (configuration not stated)	0
O=C(Cc1ccc(N2CCNC2=O)cc1)N1CCCC2(CCNC2)C1 (configuration not stated)	0
SMILES	Tgondii IFNg
O=C(Nc1ccccc1)N1CCC[C@@]2(C(=O)NCC3CC3)CN(c3ncccn3)C[C@H]2C1	0
CCOCC1c2c(cnn2C)CCN1C(=O)/C=C/c1cccs1 (configuration not stated)	0
CSc1nccc(-c2ccc(O)cc2)n1	-78
CCOC(=O)N1CCC(NC(=O)C2CC(=O)N(CC(C)C)C2)CC1 (configuration not stated)	0
CN(C)CCN1CCC2(CC1)CC(NCc1cccs1)c1ccccc12 (configuration not stated)	0
Cc1cc(C)cc(C(=O)Nc2ccc(-c3nc(Cn4nc(C)cc4C)c(C)o3)cc2)c1	-97.0
O=C(c1cc2c(s1)CCC2)N1CCC(C2Nc3ccccc3S(=O)(=O)N2)CC1 (configuration not stated)	0
COc1cccc(-c2nc3c(s2)CN(S(=O)(=O)c2ccc(Cl)cc2)CC3)c1	0
Cc1cccc(CN2C[C@@H]3COC[C@]3(CC(=O)N3CCOCC3)C2)c1	0
CC(Oc1cccc(-c2ccccc2Cl)c1)C(N)=O (configuration not stated)	0
Fc1cc(CNC2(c3ccc(Cl)cc3)CCC2)ccc1N1CCOCC1	0
Cc1nn(CCC(=O)N2CC(CN3CCOCC3)c3ccccc32)c(C)c1C (configuration not stated)	0
CCOC(=O)Cn1nc2nnc(-c3ccc(F)cc3)c(-c3ccc(F)cc3)n2c1=O	0
Cc1cccc(N2CCC(NC(=O)CC(C)n3ccnc3C)CC2)c1 (configuration not stated)	0
CC(C)NC(=O)Nc1ccc2c(c1)C(=O)N([C@@H](C)CO)C[C@@H](C)[C@H](CN(C)C(=O)C1CCCCC1)OCCCC[C@H](C)O2	0
CCCCNC(=O)CN(C)C(=O)c1cccc(-c2ccc(O)cc2)c1	0
CCN1CCc2nc(N3CCOCC3)nc(NC3CC3)c2C1	0
Cn1c2ccccc2c2c1cc(C(=O)NCCO)n2-c1ncccn1	0
Cc1ccc(CC2(O)CC(C)N(C)CC2C)cc1 (configuration not stated)	0
Cc1cc(C)cc(NC(=O)CSc2nc(-c3ccccc3)nn2C(=O)c2ccco2)c1	0
COc1ccccc1CNc1nc(-c2nnc(-c3ccc(C)cc3)o2)nc2ccccc12	0
COc1ccc(S(=O)(=O)Nc2ccc3c(c2)C(=O)N([C@H](C)CO)C[C@@H](C)[C@@H](CN(C)S(=O)(=O)c2ccc(Cl)cc2)OCCCC[C@H](C)O3)cc1	-117
c1ccc(O[C@H]2CO[C@@]3(CCCN(c4ncccn4)C3)C2)nc1	0
COc1ccc(-c2nc3c(s2)CN(C(=O)Nc2cccc(SC)c2)CC3)cc1	-116
Cc1nccn1-c1ccc(NC(=O)C2CCCN(C3CCSCC3)C2)cc1 (configuration not stated)	0
SMILES	Tgondii IFNg
O=c1[nH]c(CSc2n[nH]c(-c3ccc(Cl)cc3Cl)n2)nc2ccccc12	0
CCCN(c1ccc(F)cc1)c1nc(C(=O)OCC)nc2ccccc12	0
Cc1ccc(C)c(-c2[nH]ncc2CN(C)Cc2snnc2C)c1	0
COc1ccc(CC(=O)N2CCc3c([nH]c4ccccc34)C2c2ccc(SC)cc2)cc1 (configuration not stated)	0
O=C(NCc1nc2ccccc2c(=O)[nH]1)C1CC2(CCNCC2)CN1 (configuration not stated)	0
CSc1ccc(C2c3[nH]c4ccccc4c3CCN2C(=O)c2ccncc2)cc1 (configuration not stated)	0
COc1ccc(-c2nc(CN3CCCC3c3ccccn3)c(C)o2)cc1 (configuration not stated)	0
CC1=C(C(=O)Nc2ccc(Cl)cc2)C2(CCN(Cc3ccccc3)CC2)OC1=O	0
C[C@@H]1CN([C@H](C)CO)C(=O)c2cccc(NC(=O)c3cnccn3)c2O[C@@H]1CN(C)C(=O)NC1CCCCC1	0
Cc1[nH]cnc1-c1nccn1C(C)Cn1ccc2ccccc21 (configuration not stated)	0
CCCCc1ccc(NC(=O)c2cc(OC)c(OC)c(OC)c2)cc1	0
CC(C)C(=O)NC1COC2(CCN(C(=O)Cc3ccccn3)CC2)C1 (configuration not stated)	0
COc1ccc(-c2nnc(-c3nc(NCc4cccc(C)c4)c4ccccc4n3)o2)cc1	0
Cc1cccc(-n2nc(CC(C)C)nc2-c2ccnc(-n3cnnc3)c2)c1	0
Cc1cc(C)cc(S(=O)(=O)N2CCC3(CC2)NCCN=C3NCc2ccc(C(F)(F)F)cc2)c1	0
CN(C)CCOCC1CN(C(=O)c2ccccn2)Cc2ccnn2C1 (configuration not stated)	0
O=C(Nc1ccc2c3c(cccc13)CC2)c1cccnc1Cl	0
Cc1cc(Nc2nc(N[C@@H](C)c3ccc(F)cc3)c(C#N)cc2F)n[nH]1	-75
Cc1cccc(C(=O)NCCc2sc(-c3ccc(Cl)cc3)nc2C)c1	0
CN1CC2(CCN(C(=O)c3cc4c(s3)CCCCC4)C2)OC1=O (configuration not stated)	0
Fc1ccc(-n2nnnc2-c2cnn(-c3ccccc3)c2-c2ccccc2)cc1	0
O=C(NCc1cccc(CN2CCCCCC2)c1)c1ccc(Cn2cncn2)cc1	0
COc1ccc(SCC(O)CNCc2ccc(Cl)cc2)cc1 (configuration not stated)	-80
CCCNc1nc(-c2nnc(-c3cccc(C)c3)o2)nc2ccccc12	-98
CCc1nnc(SCC(=O)Nc2ccc(N3CCN(S(C)(=O)=O)CC3)cc2)o1	0
COc1ccccc1-c1nc(Cn2nnc(-c3nc(-c4cccs4)no3)c2C)c(C)o1	0
COc1ccc(-c2nnc(SCc3csc(C)n3)o2)cc1OC	0
COC(=O)c1c(NCC(C)C)c2cc(F)ccc2[nH]c1=O	0
CCC(C(=O)NCc1cc(Cl)c2c(c1)OCCCO2)n1nc(C)cc1C (configuration not stated)	0
Cc1noc(CN(C)C(=O)C(C)Oc2ccc3oc(=O)cc(C)c3c2)n1 (configuration not stated)	0
